Data as given in PubChem BioAssay (EPA / NIEHS).
Results filed as inconclusive are left out. The source made the active and inactive calls. How the source made its calls, unless noted: active means hit-call score of the fitted dose curve at least 0.9, where 1 is the maximum; inactive means score below 0.9.

Experiments:
[1] = read-out: Macrophage colony-stimulating factor (MCSF), CSF1 (gene 1435); assay: BSK_LPS_MCSF: BioMAP Diversity Plus: LPS Assay for Macrophage colony-stimulating factor (MCSF) Biomarker Activity (AID 2283083); details: primary human HUVEC with PBMC; actives raise or lower the signal
Outline: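 Human umbilical vein endothelial cells co-cultured with peripheral blood mononuclear cells were exposed to compound for 24 h. M-CSF levels were measured by ELISA, and bidirectional curve fitting used DMSO as the negative control and baseline.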

[2] = read-out: Tumor necrosis factor (Homo sapiens) (UniProt P01375); assay: BSK_LPS_TNFa: BioMAP Diversity Plus: LPS Assay for Tumour Necrosis Factor alpha (TNFa) Biomarker Activity (AID 2283085); details: primary human HUVEC with PBMC; actives raise or lower the signal
Outline: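 Read-out is ELISA of TNFa in primary human endothelial cell–PBMC co-cultures at 24 h after compound. Activity in either direction was fitted against DMSO.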

[3] = read-out: Vascular cell adhesion molecule 1 (VCAM1), VCAM1 (gene 7412); assay: BSK_LPS_VCAM1: BioMAP Diversity Plus: LPS Assay for Vascular cell adhesion molecule 1 (VCAM1) Biomarker Activity (AID 2283086); details: primary human HUVEC with PBMC; actives raise or lower the signal
Outline: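 HUVEC + PBMC co-culture, LPS system; compound 24 h; VCAM-1 by ELISA; bidirectional fit vs DMSO control; parallel SRB (0.1%, TCA-fixed, 560 nm) for cytotoxicity.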

[4] = read-out: CD38, CD38 (gene 952); assay: BSK_SAg_CD38: BioMAP Diversity Plus: SAg Assay for CD38 Biomarker Activity (AID 2283087); details: primary human HUVEC with PBMC; actives raise or lower the signal
Outline: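 Human HUVEC plus PBMC co-culture stimulated with superantigen; CD38 measured by ELISA 24 h after chemical dosing. Fluorescence read-out, bidirectional fit against DMSO; cytotoxicity tracked in parallel by SRB and Alamar Blue.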

[5] = read-out: CD40, CD40 (gene 958); assay: BSK_SAg_CD40: BioMAP Diversity Plus: SAg Assay for CD40 Biomarker Activity (AID 2283088); details: primary human HUVEC with PBMC; actives raise or lower the signal
Outline: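 Human umbilical vein endothelial cells co-cultured with PBMC; CD40 levels measured by ELISA with fluorescence read-out 24 h after chemical dosing. Gain or loss of signal fitted bidirectionally against DMSO baseline.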

[6] = read-out: CD69, CD69 (gene 969); assay: BSK_SAg_CD69: BioMAP Diversity Plus: SAg Assay for CD69 Biomarker Activity (AID 2283089); details: primary human HUVEC with PBMC; actives raise or lower the signal;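 on AC50: cell surface CD69 protein quantified by ELISA with fluorescence detection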
Outline: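 Primary human vascular co-culture (umbilical vein endothelium with peripheral blood mononuclear cells) exposed to test chemical for 24 h. CD69 levels quantified by fluorescence ELISA; DMSO served as negative control for bidirectional fitting.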

[7] = read-out: Monocyte Chemoattractant Protein-1 (MCP1), CCL2 (gene 6347); assay: BSK_SAg_MCP1: BioMAP Diversity Plus: SAg Assay for Monocyte Chemoattractant Protein-1 (MCP1) Biomarker Activity (AID 2283090); details: primary human HUVEC with PBMC; actives raise or lower the signal
Outline: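 MCP-1 levels in the endothelial–PBMC SAg co-culture were quantified by ELISA at 24 h post-dosing; both increases and decreases versus DMSO scored. Cytotoxicity monitored by SRB total protein in parallel cultures.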

[8] = read-out: Monokine induced gamma interferon (MIG), CXCL9 (gene 4283); assay: BSK_SAg_MIG: BioMAP Diversity Plus: SAg Assay for Monokine induced gamma interferon (MIG) Biomarker Activity (AID 2283092); details: primary human HUVEC with PBMC; actives raise or lower the signal
Outline: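 Endothelial cells and PBMC were co-cultured, exposed to test chemicals, and sampled 24 h later. MIG was measured by ELISA, and responses were fitted in both directions relative to DMSO.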

[9] = BSK_SAg_PBMCCytotoxicity: PBMC Cytotoxicity Assessment in the BioMAP Diversity Plus: SAg Assay (AID 2283093); details: primary human HUVEC with PBMC;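 further: PBMC viability measured as Alamar Blue reduction fluorescence at 546/580 nm; fitted both ways against DMSO so a hit may be loss or gain of signal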;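 on AC50: PBMC superantigen activated with SEB plus TSST-1 one hour after compound addition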
Outline: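 Human umbilical vein endothelial cells co-cultured with PBMC; PBMC (75,000/well) pre-treated with compound 1 h, then activated with SEB and TSST-1 (20 ng/mL final each) for 90 h. Alamar Blue added 6 h, fluorescence 546/580 nm; bidirectional fit versus DMSO.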

[10] = read-out: Interleukin-8 (IL8), CXCL8 (gene 3576); assay: BSK_SAg_IL8: BioMAP Diversity Plus: SAg Assay for Interleukin-8 (IL8) Biomarker Activity (AID 2283094); details: primary human HUVEC with PBMC; actives raise or lower the signal
Outline: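 ELISA read-out of IL-8 in a primary human vascular co-culture (umbilical vein endothelium plus PBMC), taken 24 h after compound addition. Values derive from bidirectional fits against DMSO negative controls.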

[11] = BSK_SAg_SRB: Viability Assessment in the BioMAP Diversity Plus: SAg Assay (AID 2283096); details: primary human HUVEC with PBMC;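 further: cells read one day after compound addition; hits may be either gain or loss of signal compared with DMSO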
Outline: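 Endothelial/PBMC primary human co-culture; compound 24 h; fix 10% TCA, stain 0.1% SRB, A560; protein content as cytotoxicity proxy; bidirectional curve fit, DMSO = baseline.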

[12] = target: human CYP1A1, CYP1A1 (gene 1543) (UniProt P04798); assay: NVS_ADME_hCYP1A1: NovaScreen (NVS) CYP450-related Enzyme Activity (ADME) Assay for human CYP1A1 (AID 2283100; active means hit-call score of the fitted dose curve at least 0.9, where 1 is the maximum)
Outline: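 Cell-free fluorescence assay of recombinant human CYP1A1 activity with a specific substrate, read 1 h after dosing. Compounds were screened in duplicate at 10 uM, then hits tested in concentration-response up to 20 uM; acetonitrile served as baseline.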

[13] = read-out: E-selectin (Homo sapiens) (UniProt P16581); assay: BSK_SAg_Eselectin: BioMAP Diversity Plus: SAg Assay for Eselectin Biomarker Activity (AID 2283091); details: primary human HUVEC with PBMC; actives raise or lower the signal
Outline: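 HUVEC co-cultured with PBMC, compound dosed then read at 24 h; E-selectin measured by ELISA. Activity fitted bidirectionally against DMSO as negative control and baseline.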

[14] = BSK_SAg_Proliferation: Cell Proliferation Assessment in the BioMAP Diversity Plus: SAg Assay (AID 2283095); details: primary human HUVEC with PBMC;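 further: relative cell number as total protein by SRB absorbance in sub-confluent culture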
Outline: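 Cells (endothelium plus PBMC, human primary) were dosed with chemical, cultured 96 h, fixed in 10% TCA and stained with 0.1% SRB. Absorbance at 560 nm gave relative protein, fitted bidirectionally relative to DMSO.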

[15] = target: human CYP2C8, CYP2C8 (gene 1558) (UniProt P10632); assay: NVS_ADME_hCYP2C8: NovaScreen (NVS) CYP450-related Enzyme Activity (ADME) Assay for human CYP2C8 (AID 2283104)
Outline: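 Recombinant human CYP2C8 with fluorogenic substrate, 0.5 h, fluorescence intensity; signal loss fitted versus acetonitrile. Screened in duplicate at 10 uM, then actives run in concentration-response up to 20 uM.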

[16] = target: human CYP2B6, CYP2B6 (gene 1555) (UniProt P20813); assay: NVS_ADME_hCYP2B6: NovaScreen (NVS) CYP450-related Enzyme Activity (ADME) Assay for human CYP2B6 (AID 2283101; active means hit-call score of the fitted dose curve at least 0.9, where 1 is the maximum)
Outline: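 Cell-free recombinant enzyme assay with a fluorogenic substrate; fluorescence intensity read 1 hour after dosing. Loss of signal relative to acetonitrile negative control indicates inhibition. Primary screen run in duplicate at 10 uM, actives then tested in concentration series.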

Tumor necrosis factor (Homo sapiens), sequence (P01375 whole entry, looked up): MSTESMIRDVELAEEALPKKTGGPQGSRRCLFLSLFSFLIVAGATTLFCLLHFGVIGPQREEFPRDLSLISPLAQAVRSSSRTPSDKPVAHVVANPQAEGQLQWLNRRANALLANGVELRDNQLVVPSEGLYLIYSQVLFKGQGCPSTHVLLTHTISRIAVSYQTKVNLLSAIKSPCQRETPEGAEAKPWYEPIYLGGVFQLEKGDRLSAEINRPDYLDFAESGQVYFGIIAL
E-selectin (Homo sapiens), sequence (P16581 whole entry, looked up): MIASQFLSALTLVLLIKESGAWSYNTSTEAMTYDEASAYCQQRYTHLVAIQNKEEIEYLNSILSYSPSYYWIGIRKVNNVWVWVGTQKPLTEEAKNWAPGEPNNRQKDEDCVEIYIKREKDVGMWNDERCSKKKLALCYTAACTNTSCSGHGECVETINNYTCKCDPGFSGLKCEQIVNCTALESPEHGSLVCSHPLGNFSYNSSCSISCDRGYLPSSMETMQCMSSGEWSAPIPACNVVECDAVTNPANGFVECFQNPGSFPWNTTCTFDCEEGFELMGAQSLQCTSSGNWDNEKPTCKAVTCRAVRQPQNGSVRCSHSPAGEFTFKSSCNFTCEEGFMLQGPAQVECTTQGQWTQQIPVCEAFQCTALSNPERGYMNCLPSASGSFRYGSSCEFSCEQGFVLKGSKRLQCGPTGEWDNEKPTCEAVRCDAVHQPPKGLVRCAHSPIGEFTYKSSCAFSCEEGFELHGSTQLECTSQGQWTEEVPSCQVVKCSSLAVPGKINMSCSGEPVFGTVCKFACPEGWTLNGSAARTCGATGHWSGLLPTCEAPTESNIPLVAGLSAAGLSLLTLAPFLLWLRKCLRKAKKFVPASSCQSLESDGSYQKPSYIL
human CYP2C8, CYP2C8 (gene 1558), sequence (P10632 whole entry, looked up): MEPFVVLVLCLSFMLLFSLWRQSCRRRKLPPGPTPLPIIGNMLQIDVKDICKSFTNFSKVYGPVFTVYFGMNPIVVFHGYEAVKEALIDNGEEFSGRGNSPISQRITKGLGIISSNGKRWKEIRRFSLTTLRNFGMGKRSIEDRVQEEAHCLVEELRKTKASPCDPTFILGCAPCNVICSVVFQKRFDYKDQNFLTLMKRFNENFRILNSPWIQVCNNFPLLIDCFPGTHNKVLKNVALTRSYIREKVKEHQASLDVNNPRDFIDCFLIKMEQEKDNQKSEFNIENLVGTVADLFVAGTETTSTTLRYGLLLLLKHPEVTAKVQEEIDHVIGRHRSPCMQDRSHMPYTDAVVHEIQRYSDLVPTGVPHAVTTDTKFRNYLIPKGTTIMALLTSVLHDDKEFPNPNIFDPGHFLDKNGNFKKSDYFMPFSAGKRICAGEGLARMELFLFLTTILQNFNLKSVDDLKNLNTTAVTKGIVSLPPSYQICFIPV
human CYP2B6, CYP2B6 (gene 1555), sequence (P20813 whole entry, looked up): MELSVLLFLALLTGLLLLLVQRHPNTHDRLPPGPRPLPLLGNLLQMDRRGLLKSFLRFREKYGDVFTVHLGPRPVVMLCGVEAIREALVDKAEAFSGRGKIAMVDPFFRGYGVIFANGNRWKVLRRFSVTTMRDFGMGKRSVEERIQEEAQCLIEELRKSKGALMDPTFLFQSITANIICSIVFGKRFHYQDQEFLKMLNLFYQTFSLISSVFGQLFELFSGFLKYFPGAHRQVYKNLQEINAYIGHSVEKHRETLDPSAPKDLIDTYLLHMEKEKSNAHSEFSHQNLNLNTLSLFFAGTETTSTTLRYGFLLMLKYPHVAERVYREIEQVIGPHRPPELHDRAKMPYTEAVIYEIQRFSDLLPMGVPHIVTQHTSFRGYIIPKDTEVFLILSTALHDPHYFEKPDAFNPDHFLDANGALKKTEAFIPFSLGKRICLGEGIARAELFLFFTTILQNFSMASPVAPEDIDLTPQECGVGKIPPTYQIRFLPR
human CYP1A1, CYP1A1 (gene 1543), sequence (P04798 whole entry, looked up): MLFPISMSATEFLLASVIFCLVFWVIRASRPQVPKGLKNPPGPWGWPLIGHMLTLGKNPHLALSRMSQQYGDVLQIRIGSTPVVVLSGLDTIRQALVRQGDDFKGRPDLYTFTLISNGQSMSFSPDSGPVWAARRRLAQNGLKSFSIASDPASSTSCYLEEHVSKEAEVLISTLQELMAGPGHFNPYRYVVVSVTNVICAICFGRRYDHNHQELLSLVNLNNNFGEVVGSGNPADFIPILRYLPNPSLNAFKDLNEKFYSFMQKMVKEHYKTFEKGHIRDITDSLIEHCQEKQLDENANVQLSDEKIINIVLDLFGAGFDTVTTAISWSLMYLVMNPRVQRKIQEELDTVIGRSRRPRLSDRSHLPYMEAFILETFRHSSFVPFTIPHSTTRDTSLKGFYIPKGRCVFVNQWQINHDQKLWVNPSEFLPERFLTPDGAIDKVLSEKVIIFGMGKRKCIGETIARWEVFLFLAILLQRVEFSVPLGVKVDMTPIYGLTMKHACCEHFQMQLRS

In the case of `Nc1ccc(-c2ccc(N)cc2)cc1`, the outcome [1] is reported as “inactive”, the outcome [2] is reported as “inactive” and the outcome [3] is reported as “inactive”. The outcome [4] was “inactive”, the outcome [5] was “inactive” and the outcome [6] was “inactive”. For the same compound, the outcome [7] was “inactive”, the outcome [8] was “inactive” and the outcome [9] was “inactive”. The outcome [10] was “inactive”, the outcome [11] was “inactive” and the AC50 [12] was 3.1 µM (active).

With `Sc1ccccc1` the outcome [1] was “inactive”, the outcome [2] was “inactive” and the outcome [3] was “inactive”. The outcome [4] was “inactive”, the outcome [5] was “inactive” and the outcome [6] was “inactive”. The outcome [7] was “inactive”, the outcome [13] was “inactive” and the outcome [8] was “inactive”. The outcome [9] was “inactive”, the outcome [10] was “inactive” and the outcome [11] was “inactive”.

In the case of `CCC(C)(CC)c1cc(NC(=O)c2c(OC)cccc2OC)on1`, the outcome [1] is reported as “inactive”, the outcome [2] is reported as “inactive” and the outcome [3] is reported as “inactive”. The outcome [4] was “inactive”, the outcome [5] was “inactive” and the outcome [6] was “inactive”. The outcome [7] was “inactive”, the outcome [8] was “inactive” and the outcome [9] was “inactive”. The outcome [10] was “inactive”, the outcome [14] was “inactive” and the outcome [11] was “inactive”. For the same compound, the outcome [15] was “inactive”.

For `COS(=O)(=O)OC`, the outcome [1] was “inactive”, the AC50 [2] was 0.318 µM (active) and the outcome [3] was “inactive”. The outcome [4] was “inactive”, the outcome [5] was “inactive” and the outcome [6] was “inactive”. For the same compound, the outcome [7] was “inactive”, the outcome [8] was “inactive” and the outcome [9] was “inactive”. For the same compound, the outcome [10] was “inactive” and the outcome [11] was “inactive”.

For `ClC(Cl)=C(c1ccc(Cl)cc1)c1ccc(Cl)cc1`, the AC50 [2] was 31.8 µM (active), the AC50 [3] was 30.4 µM (active) and the AC50 [4] was 33.3 µM (active). The AC50 [5] was 32.5 µM (active), the AC50 [6] was 30.6 µM (active) and the AC50 [7] was 39.2 µM (active). For the same compound, the AC50 [8] was 36 µM (active), the AC50 [9] was 15.4 µM (active) and the AC50 [10] was 34.6 µM (active). The AC50 [14] was 18.4 µM (active), the AC50 [11] was 32 µM (active) and the outcome [16] was “inactive”.

For `N#Cc1ccc(N(CC(N)=O)CC(F)(F)F)cc1C(F)(F)F`, the outcome [1] was “inactive”, the outcome [2] was “inactive” and the outcome [3] was “inactive”. For the same compound, the outcome [4] was “inactive”, the outcome [5] was “inactive” and the outcome [6] was “inactive”. For the same compound, the outcome [7] was “inactive”, the outcome [8] was “inactive” and the outcome [9] was “inactive”. For the same compound, the outcome [10] was “inactive”.

In the case of `O=C(N[C@H]1CN2CCC1CC2)c1cc2ccoc2cn1`, the outcome [1] is reported as “inactive”, the outcome [2] is reported as “inactive” and the outcome [3] is reported as “inactive”. For the same compound, the outcome [4] was “inactive”, the outcome [5] was “inactive” and the outcome [6] was “inactive”. For the same compound, the outcome [7] was “inactive”, the outcome [8] was “inactive” and the outcome [9] was “inactive”. For the same compound, the outcome [10] was “inactive” and the outcome [11] was “inactive”.
